Screens from PubChem.
CYP2C9 inh: human CYP2C9 inhibition; P11712; inhibition, % at 5 µM; AID 777; 96,000 compounds, 20% hits; CYP2C9 Supersomes, luciferin-H conversion, luminescence;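 active means blocking of liver enzyme CYP2C9 beyond about 50% at 5 µM, limit read from the data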
Target sequence (P11712 whole entry, looked up): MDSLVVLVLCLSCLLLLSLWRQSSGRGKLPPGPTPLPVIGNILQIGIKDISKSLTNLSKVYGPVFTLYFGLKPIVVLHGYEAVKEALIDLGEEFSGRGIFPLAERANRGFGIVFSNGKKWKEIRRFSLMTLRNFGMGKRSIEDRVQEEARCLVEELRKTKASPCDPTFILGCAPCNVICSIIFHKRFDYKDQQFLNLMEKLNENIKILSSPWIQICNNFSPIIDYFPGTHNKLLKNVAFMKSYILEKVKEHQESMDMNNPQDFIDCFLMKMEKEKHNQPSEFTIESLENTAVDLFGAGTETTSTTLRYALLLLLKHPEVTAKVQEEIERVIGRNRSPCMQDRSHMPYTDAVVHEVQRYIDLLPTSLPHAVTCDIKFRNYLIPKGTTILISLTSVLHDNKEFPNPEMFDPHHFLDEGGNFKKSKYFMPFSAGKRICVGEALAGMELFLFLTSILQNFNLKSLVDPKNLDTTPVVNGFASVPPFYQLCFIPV
CYP2C19 act: cytochrome P450 2C19 (human) activation; P33261; recombinant CYP2C19, luciferin-H EGE luminescence; stronger effect = higher value; 0 = fully inhibited enzyme, 1 = untreated enzyme; activation factor at 5 µM; 96,000 tested, under 10 active; AID 1025;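 active means activation factor of at least 2 at 5 µM in the primary screen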;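 further: 0 = wells with 2.5 mM tranylcypromine and 1 = vehicle-only wells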
CYP2C19 inh: inhibitors of human CYP2C19; P33261; CYP2C19 Supersomes, luciferin-H EGE luminescence, 30 min; inhibition, % at 5 µM; 96,000 compounds, 21% hits; AID 778;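 active means CYP2C19 inhibition above a set limit at 5 µM in the primary screen, cut at about 50% in these data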;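 further: plate controls were negative control wells for no effect and 2.5 mM tranylcypromine positive control for full effect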
PostGolgi ctrl: growth of the yeast control strain, post-Golgi counter-screen; inhibition, % at 10 µM; 98,000 compounds, 5% hits; efflux-deficient yeast background strain, growth absorbance A615, 16 h
CYP2C9 act: activators of human CYP2C9. recombinant CYP2C9, luciferin-H conversion, luminescence; stronger effect = higher value; factor 1 = untreated enzyme, 0 = blocked. activation factor at 5 µM. 96,000 compounds, 1.4% hits. AID 1024;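 active means activation factor of 2 or more for CYP2C9 at a 5 µM dose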;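 further: 0 = sulfaphenazole-blocked wells and 1 = vehicle-only wells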
PostGolgi yeast: growth inhibition of a yeast mutant, post-Golgi transport screen | 98,000 compounds, 0.9% hits | inhibition, % at 10 µM | post-Golgi transport phenotypic cell assay;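 further: yeast cells grown in 1536-well plates; yeast grown about 18 h at 30C before absorbance read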
* hit, by the source's call; x = not tested or not shown. Hits are enriched below; roughly 32% of the tested compounds scored in any of these assays. Unless noted, no stated cut-off is given here; in the data, active means inhibition above about 30%; inactive means the rest.

SMILES	CYP2C9 inh	CYP2C19 act	CYP2C19 inh	PostGolgi ctrl	CYP2C9 act	PostGolgi yeast
N#Cc1c(/N=C/c2c(O)n(Cc3ccco3)c(=O)[nH]c2=O)sc2c1CCCC2	13	1.1	-5	-3	0.9	-6
Fc1ccc(C2=CCN(C(c3cccs3)c3nnnn3CCc3ccccc3)CC2)cc1 (configuration not stated)	74*	0.5	50*	43*	0.3	4
O=C1C2(c3ccccc3)CN3CN(C2)CC1(c1ccccc1)C3	-21	0.5	55*	-5	1.2	-4
O=C1C2CCCN2C(c2cccnc2)N1c1cccc(Cl)c1 (configuration not stated)	15	0.8	16	4	0.9	-3
CCOC(=O)c1c(C)n(CCOC)c2ccc(O)cc12	35	0.3	69*	-1	0.6	-6
O=C(CCC(=O)N1CCC2(CC1)OCCO2)Nc1nnc(C(F)(F)F)s1	40	1	5	5	0.6	-1
Cc1ccc2nc3c(cc2c1)CC1(C(=O)N(C)C(=O)N(C)C1=O)C1COCCN31 (configuration not stated)	19	1	4	32*	0.8	-3
C[C@H]1CCC[C@H](O)CCCCCc2cc(O)cc(O)c2C(=O)O1	44	0.2	81*	5	0.6	0
COc1ccc(-c2cc(C(F)(F)F)n3nc(C(=O)N4CCC5(CC4)OCCO5)cc3n2)cc1OC	11	0.9	13	9	0.9	18
Cc1nc2ccccc2n1C1CCN(Cc2nnnn2CCc2ccccc2)CC1	44	0.7	31	39*	0.6	1
CCOc1ccc(-n2c(CC)nc3ccccc3c2=O)cc1	10	0.9	7	31*	0.9	7
CCN(CC)CCCN=C(C)c1c(O)n(-c2ccc(C)cc2)c(=O)[nH]c1=O	-12	1.1	-9	0	1.1	5
NC1CCCCC1N=Cc1c(O)n(Cc2ccc(F)cc2)c(=O)[nH]c1=O (configuration not stated)	76*	0.9	12	10	0.2	20
COc1ccc2c(c1OC)C(=O)OC2c1c(O)n(Cc2ccc(F)cc2)c(=O)[nH]c1=O (configuration not stated)	28	1	0	12	0.7	-4
CCC(=Nc1ccc(OC)cc1OC)c1c(O)n(C2CCCCC2)c(=O)[nH]c1=O	11	1.1	-10	48*	0.9	71*
CC1OC(NCCc2ccccc2)C(O)C(O)C1O (configuration not stated)	x	x	x	15	x	3
CCOc1ccccc1C1SCC(=O)Nc2c1c(=O)[nH]n2C(CC)CC (configuration not stated)	-1	1	2	8	1	2
Cc1cc(OCC(=O)Nc2c(C)n(C)n(-c3ccccc3)c2=O)c2c3c(c(=O)oc2c1)CCC3	-2	0.9	10	x	1	x
COc1cccc(OCC(=O)N2CCN(C)CC2)c1	-15	0.5	54*	2	1.2	3
O=C1C2CCN(CC2)C1Cc1ccccc1O (configuration not stated)	0	1	0	0	1	2
O=c1c2ccccc2nc(-c2ccccc2)n1-c1ccncc1	8	0.8	21	12	0.9	-3
C=CCN1C(=O)C2(C(C(=O)OCC)=C(N)Oc3ccccc32)c2c1c1ccccc1oc2=O (configuration not stated)	53*	0.8	21	0	0.5	11
Nc1c(C(=O)OCC2CCCO2)c2nc3ccccc3nc2n1Cc1cccs1 (configuration not stated)	57*	0.6	41	9	0.4	-2
CCOC(=O)c1c(-c2ccc(OC)cc2)oc2ccc(OC(=O)N(C)C)cc12	20	0.9	13	20	0.8	-4
CCCCN1C(=O)NC(=O)/C(=C/c2cnc(SC)nc2)C1=O	1	1	-1	10	1	-3
SMILES	CYP2C9 inh	CYP2C19 act	CYP2C19 inh	PostGolgi ctrl	CYP2C9 act	PostGolgi yeast
COc1cccc(C2C([N+](=O)[O-])=C(N)Oc3c2c(=O)oc2ccccc32)c1 (configuration not stated)	14	0.9	11	-2	0.9	2
CCCCn1c(=O)c(C(=O)NCc2ccncc2)c(O)c2ccccc21	100*	0.1	92*	3	0	-3
Cc1oc2ccc(OC(=O)N(C)C)cc2c1C(=O)OC(C)C	65*	0.2	78*	27	0.4	4
O=C1OCCC1NC1=NCCC1 (configuration not stated)	1	1	-2	1	1	-1
CC1(C)CC(=O)C(C2(O)C(=O)NC(=O)NC2=O)=C(O)C1	8	0.9	6	7	0.9	1
CC(=NCc1cccnc1)c1c(O)n(C2CCCCC2)c(=O)[nH]c1=O	51*	0	99*	0	0.5	24
Cc1ccc(Cc2c(C)nc3nc(SCC(=O)N4CCC5(CC4)OCCO5)nn3c2C)cc1	65*	0.5	52*	5	0.4	2
Cc1nc2ncnn2c(C)c1CCC(=O)N1CCC2(CC1)OCCO2	8	1	3	1	0.9	19
CCC(COC(=O)NC)NC(=O)Oc1ccccc1 (configuration not stated)	1	1	3	6	1	-15
N#Cc1ccccc1Cn1cc(C(=O)c2cccs2)c2ccccc21	89*	0.5	54*	-2	0.1	57*
CC(O)(CS(=O)(=O)c1ccccc1)C(=O)Nc1cccc(C(F)(F)F)c1 (configuration not stated)	5	0.3	69*	1	1	-8
Cc1ccc2c(c1)N(CCC(=O)N1CCC3(CC1)OCCO3)C(=O)CO2	-77	0	95*	5	1.8	-3
OC12Oc3ccccc3C=C1N1CCC2CC1 (configuration not stated)	-15	0.9	8	6	1.1	-11
Oc1ccc(Br)cc1CN1CCN(c2ccccc2)CC1	64*	0.8	24	5	0.4	0
CCCCOc1ccc(CN2CCN(CCO)CC2)cc1	-8	1.1	-11	8	1.1	5
CCCCCCn1c(O)c(C=NC2CCCCC2N)c(=O)[nH]c1=O (configuration not stated)	52*	0.9	7	3	0.5	4
Nc1ccccc1C(=O)c1ccccc1	4	0.8	24	4	1	-8
CCn1nc(-c2ccccc2)nc2c(=O)n(C)c(=O)nc1-2	x	x	x	102*	x	106*
CSCCC(N=Cc1c(O)n(-c2ccc(Cl)cc2)c(=O)[nH]c1=O)C(=O)OC(C)(C)C (configuration not stated)	10	0.9	13	13	0.9	4
Cc1cccc(CN(C)C)c1OC(=O)N(C)C	-17	1	2	-10	1.2	-13
